According to PubChem BioAssay AID686978 (National Center for Advancing Translational Sciences (NCATS), 2013):
The campaign covered roughly 420,000 compounds. About 64,000 (15%) were called active. Another 27% or so got no clear call; they are omitted. Calls come from the whole dose curve; as a rule, active = well fitted inhibition curve with a large enough effect; inconclusive = small, poorly fitted or top-dose-only effect; inactive = flat fitted curve, though single readings scatter. Not all results are given here.

Assay: qHTS for Inhibitors of human tyrosyl-DNA phosphodiesterase 1 (TDP1): qHTS in cells in absence of CPT; note: nearly all actives have a fitted effect of over 55% in size
Settings: DT40 Tdp1-/- hTDP1 cells, no CPT, ATP luminescence, 48 h; activity change, negative = growth inhibition: at 46.2 µM (top of the series)
Summary of the method: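 Stably hTDP1-transfected Tdp1-null chicken DT40 cells were treated with library compounds minus camptothecin and grown for at least 48 hr at 37 °C, after which cellular ATP was quantified by luminescence.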
% is set by controls: 0 for no effect and ±100 for the full control effect; potency is the fitted concentration of half-maximal effect.

SMILES | activity change, negative = growth inhibition | Potency
COc1ccc(NC(=O)CCCc2nnc3n(CCC(C)C)c(=O)c4sccc4n23)c(OC)c1 | -34.1% (inactive) | 
OC[C@@H]1CN(Cc2ccc(-c3ccccc3)cc2)C[C@H](n2cnc3c(NC4CCCC4)ncnc32)O1 |  | 1.3 µM (active)
N#C/C=C(/c1ccc(F)cc1)N1CCOCC1 | -5.74% (inactive) | 
CC(=O)c1c(C)n(S(=O)(=O)c2ccc(Cl)cc2)c2ccc(NS(=O)(=O)c3ccc(Cl)cc3)cc12 |  | 14.6 µM (active)
CCCS(=O)(=O)N1CCCC(C(=O)NCCN2CCCCC2C)C1 (configuration not stated) | 9.41% (inactive) | 
O=C(CNC(=O)c1ccc(-c2ccccc2)cc1)OCc1ccc(Cl)cc1 | -16.5% (inactive) | 
COc1ccc(OC)c(NC(=O)/C=C/c2ccc(C)o2)c1 | -22.9% (inactive) | 
CC(Nc1ccc([N+](=O)[O-])cc1[N+](=O)[O-])c1ccccc1 (configuration not stated) |  | 20.6 µM (active)
CN(Cc1ccccc1)C(=O)CCc1ccccc1 | -27.6% (inactive) | 
CC(Oc1ccc(Cl)cc1Cl)C(=O)/C=C/N(C)C (configuration not stated) | -5.7% (inactive) | 
CCOC(=O)[C@]12CCC=C1N(Cc1ccccc1)C(=O)[C@H](CC(=O)N1CCCC1)C2 | -25.7% (inactive) | 
Cc1ccc(-c2nc(Cn3c(=O)cc(-c4ccccc4)c4c(C)nn(C)c43)c(C)o2)cc1 | -4.46% (inactive) | 
CC1=NN(c2cccc(Cl)c2)C(=O)C12CC(C)=C(C)CS2 (configuration not stated) | -20.8% (inactive) | 
CC1CCC(NC(=O)c2ccc(N3CCCC3=O)cc2)CC1 (configuration not stated) | 2.73% (inactive) | 
O=S(=O)(c1ccc(NC(=S)NN=C(C2CC2)C2CC2)cc1)N1CCOCC1 | -8.48% (inactive) | 
O=C(NCCS(=O)(=O)c1ccc(Br)cc1)c1ccccc1Cl | -2.05% (inactive) | 
Cc1cc(C)cc(C(=O)NC(CC(N)=O)c2ccc(N3CCC(N4CCCCC4)CC3)c([N+](=O)[O-])c2)c1 (configuration not stated) | 3.31% (inactive) | 
COc1ccccc1CNc1nc2ccc(Cl)cc2n2cnnc12 | -14.6% (inactive) | 
O=C(Nc1ccc2c(c1)OCO2)c1ccc(N2C(=O)c3ccccc3C2=O)cc1 | -6.15% (inactive) | 
COc1ccc(F)cc1S(=O)(=O)N1CCCCC1 | -12.5% (inactive) | 
COc1ccc(NC(=O)N2CC3(CCN(C(C)=O)CC3)C2)cc1 | 11.3% (inactive) | 
CC(=O)Nc1ccc(S(=O)(=O)Nc2ccc(N3CCOCC3)c(F)c2)cc1 | -29.2% (inactive) | 
O=C(Cc1ccc(S(=O)(=O)N2CCOCC2)s1)Nc1ccc(Br)c(C(F)(F)F)c1 |  | 25.9 µM (active)

SMILES | activity change, negative = growth inhibition | Potency
O=C(CSc1nnc(Nc2ccccc2F)s1)NC1CCCC1 | -13.1% (inactive) | 
Cc1c(CN2CCCC(C(=O)c3cccc(Cl)c3)C2)c(=O)n(-c2ccccc2)n1C (configuration not stated) | -10.5% (inactive) | 
O=C1CC(c2cccc(Br)c2)C2=C(CCCC2=O)N1 (configuration not stated) | -15.9% (inactive) | 
COC(=O)COc1ccc(C2NC(=O)NC(C)=C2C(=O)NCc2ccccc2)cc1OC (configuration not stated) | 7.11% (inactive) | 
Cn1nnnc1SCC(=O)Nc1ccccc1C(=O)NC1CC1 | 9.22% (inactive) | 
Cc1cc(NC(=O)CSCC(=O)NC(C)c2ccccc2)no1 (configuration not stated) | 4.75% (inactive) | 
Cc1ccc(C(=O)NC(C)C(c2cccs2)N2CCOCC2)cc1C (configuration not stated) |  | 18.4 µM (active)
CC(=O)c1c(C)n(-c2ccc(N(C)C)cc2)c2ccc(OCC(N)=O)cc12 |  | 23.1 µM (active)
CCN1C(=NCC(C)C)N[C@@H](CCc2ccccc2)[C@H](C(=O)NCC(C)C)[C@H]1C |  | 13 µM (active)
N#Cc1cc([N+](=O)[O-])ccc1NC(=O)COC(=O)c1cnccn1 | -19.1% (inactive) | 
O=C(Cc1ccccc1)n1nc(-c2ccccc2)nc1NCc1ccco1 | -20.2% (inactive) | 
COc1cc(C2C(C#N)=C(N)Oc3n[nH]c(-c4ccccn4)c32)cc(OC)c1OC (configuration not stated) | -15.1% (inactive) | 
CC1CCCN(CCOCCOc2ccccc2-c2ccccc2)C1 (configuration not stated) |  | 23.1 µM (active)
CCOC(=O)N1CCN(S(=O)(=O)c2ccc(OC)cc2)CC1 | -11.3% (inactive) | 
CCCCNC(=O)C(C)N(CCN(C)C)C(=O)CCCN1C(=O)NC(c2ccc(Cl)cc2)C(C(=O)OCc2ccccc2)=C1C (configuration not stated) |  | 18.4 µM (active)
COc1ccc(CNC(=O)c2ccc(NS(=O)(=O)c3ccc4[nH]c(=O)[nH]c4c3)cc2)cc1OC | -1.23% (inactive) | 
Cc1cccc(NC(=O)NC2(C)CCS(=O)(=O)C2)c1 (configuration not stated) | 22.1% (inactive) | 
COc1ccc(S(=O)(=O)N2CCN(c3cnccn3)CC2)cc1 | -19.6% (inactive) | 
NS(=O)(=O)c1ccc(NC(=S)NNC(=O)c2cccs2)cc1 | -24.8% (inactive) | 
COc1cc(-c2nc(-c3ccncc3)no2)cc(OC)c1OC | 0.674% (inactive) | 
O=C(CCc1ccccc1)Nc1cccc(-c2nnc(-c3ccco3)o2)c1 |  | 16.4 µM (active)
NC(=O)Nc1ccc(/C=C/c2ccnc3ccccc23)cc1 |  | 12.6 µM (active)
O=C(NCc1ccccn1)Nc1ccc(Cl)cc1 | -0.0857% (inactive) | 

SMILES | activity change, negative = growth inhibition | Potency
Cc1ccc(S(=O)(=O)NCC(=O)NNC(=O)c2ccc(Br)cc2)cc1C | -12.9% (inactive) | 
COC(=O)c1cccc(N(C(=O)CNC(=O)c2cccs2)C(C(=O)NCC2CCCO2)c2ccc(OC)c(OC)c2)c1 (configuration not stated) | -19.2% (inactive) | 
COc1ccc(/C(O)=C2/C(=O)C(=O)N(CCCN(C)C)C2c2ccccc2)cc1OC (configuration not stated) | -4.33% (inactive) | 
CC(=O)NC(=S)Nc1ccc(NC(=O)c2cccnc2)cc1 | 7.62% (inactive) | 
Cc1cccc(CN2CCN(Cc3cnn(-c4ccccc4F)c3)CC2CCO)n1 (configuration not stated) | -16% (inactive) | 
CC(=NCC1CCCO1)c1c(O)[nH]c(=O)[nH]c1=O (configuration not stated) | -21.1% (inactive) | 
CCOc1ccc(CCNC(=O)c2c(C)oc3ncn(C)c(=O)c23)cc1 | 3.22% (inactive) | 
CC(C)(CNC(=O)c1ccc(Cl)c(S(=O)(=O)N2CCc3ccccc3C2)c1)N1CCOCC1 |  | 23.1 µM (active)
COc1ccc(-c2nc3c4ccccc4n(CC(=O)Nc4ccc(C(C)=O)cc4)c(=O)n3n2)cc1 | -1.26% (inactive) | 
CCOc1ccc(S(=O)(=O)NCC2CCCO2)cc1 (configuration not stated) | -16% (inactive) | 
S=C1SCN(CCN2CCOCC2)CN1Cc1ccccc1 |  | 3.16 µM (active)
Cc1ccc(S(=O)(=O)c2c[nH]c3ccc(Cl)cc3c2=O)cc1 | -4.52% (inactive) | 
COc1ccc(OCC(=O)NCCc2ccc(S(N)(=O)=O)cc2)cc1 | 0.22% (inactive) | 
Cc1cc(F)ccc1NC(=S)NCCc1ccccc1 | -10.9% (inactive) | 
O=C(NC1CC1)C1CCCN(C(=O)NC2CCCCC2)C1 (configuration not stated) | 11.4% (inactive) | 
CCCCN(C)CCNC(=O)CSCc1ccc(C)cc1 | 13.4% (inactive) | 
CCc1nn(CC(=O)N2CCN(c3cc(C)ccc3C)CC2)c(=O)c2cc3occc3n12 | -16.9% (inactive) | 
c1cc(-c2nn[nH]n2)ccc1CN1CCCCC1 | -14.8% (inactive) | 
O=C(NCc1ccccc1)[C@H]1C[C@@H]1[C@H](NP(=O)(c1ccccc1)c1ccccc1)c1ccccc1 |  | 20.6 µM (active)
Cn1c(SCC(=O)Nc2ccc(Cl)cc2)nc(O)cc1=O | -3.9% (inactive) | 
O=C(c1cccnc1NCc1ccccc1)N1CCOCC1 | -11.3% (inactive) | 
